A short description of assay [1]: Stat Signaling Pathway (AID 446; active = well fitted curve in either direction with a large enough effect, not every such curve was filed as active). The procedure, abridged: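 FRET read-out (405 nm excitation, 460/530 nm emission) of a beta-lactamase reporter under a STAT-inducible element in ME-180 cervical carcinoma cells. Cells with compound receive 40 pM IL-6 for 5 h. Values are normalised to AC90 stimulation and AC90 JAK-inhibitor controls.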
For assay [2], the target named is Guanine nucleotide-binding protein G(i) subunit alpha-1 (Homo sapiens) (UniProt P63096). Put plainly: qHTS Assay for Inhibitors of RGS12 GoLoco Motif Activity (Green Fluorophore) (AID 879). Summed up: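 A drop in FITC polarization marked displacement of the FITC-tagged RGS12 GoLoco peptide (10 nM) from Gαi1 (50 nM). Compounds were incubated 10 min at room temperature in Tris pH 7.5 buffer containing 150 mM NaCl, 0.1 mM GDP and 0.05% NP40; unlabeled peptide titration served as control.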

Assay [3] concerns the target Cytochrome P450 3A4 (Homo sapiens) (UniProt P08684). As to the kind of experiment: qHTS Assay for Inhibitors and Substrates of Cytochrome P450 3A4 (AID 884). The procedure, abridged: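 Luminescent readout of luciferin produced by CYP3A4 (20 nM) dealkylation of Luciferin-PPXE, 25 uM (its KM). NADPH-driven reaction ran 60 min at RT after 10 min compound preincubation; data scaled to 57 uM ketoconazole as 100% inhibition.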
On the technique in general: Quantitative high-throughput screening tests each substance at several concentrations.

Assay [4] concerns the target Pyruvate kinase (Leishmania mexicana) (UniProt Q27686). Put plainly: qHTS Validation Assay for Inhibitors of Leishmania Mexicana Pyruvate Kinase (AID 945). The procedure, abridged:
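Substrate mix (0.5 mM PEP, 0.1 mM ADP, 7 mM MgCl2, 50 mM KCl, pH 7.2 imidazole) received compound by pin tool, then 0.2 nM LmPYK E451W. After 1 h at room temperature, PKLight was added and luminescence measured.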

The target of assay [5] is Alpha-galactosidase A (Homo sapiens) (UniProt P06280). As to the kind of experiment: Counterscreen for Glucocerebrosidase Inhibitors: qHTS Assay for Human alpha-Galactosidase at pH 4.5 (AID 992). The procedure, abridged: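 Fluorogenic 1536-well qHTS at pH 4.5 (citrate, Tween-20): 2 nM enzyme, 80 uM 4-MU-alpha-galactoside, 20 min room temperature, NaOH/glycine stop. Titration 0.7 nM to 77 uM, data normalized to no-enzyme and full-activity controls, Hill-fitted AC50.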
Background: Counterscreens check selectivity or assay interference.

The target of assay [6] is alpha-glucosidase (Oryza sativa, rice) (UniProt Q653V4). Put plainly: Counterscreen for Glucocerebrosidase Inhibitors: qHTS Assay for Rice alpha-Glucosidase at pH 5.0 (AID 997). Summed up: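 Endpoint fluorogenic assay at pH 5.0: compounds (0.7 nM to 77 uM) titrated against 4 nM rice enzyme and 400 uM 4-MU-alpha-glucoside for 20 min at room temperature; NaOH/glycine stop, read ex 365/em 440 nm, Hill-fitted AC50.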

Assay [7] can be described thus: SW1088 Cancer Cell Toxicity qHTS against the NCATS CANVASS Library (AID 1347350). The procedure, abridged: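 Toxicity is measured over 72 h of compound exposure at 37 degrees C under 5% CO2. Each well holds 1000 cells, pre-incubated for 4 hours before dosing across an 11-point range. CellTiter-Glo luminescence gives viability.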
Assay [8] is described as follows: A2780 Cisplatin Sensitive Ovarian Cancer Cell Toxicity qHTS against the NCATS CANVASS Library (AID 1347353). The procedure, abridged:
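Cisplatin-sensitive A2780 ovarian cells (750/well) received compound in 11 concentrations, and were incubated 72 h at 37 °C. ATP content was measured by ATPLite luminescence; bortezomib served as control.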

Assay [9] can be described thus: HEK-293 Cancer Cell Toxicity qHTS against the NCATS CANVASS Library (AID 1347355). The procedure, abridged:
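Toxicity was measured as CellTiter-Glo luminescence after 72 h exposure to an 11-point compound series. Compound was added to 1000 cells/well 4 h after seeding.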

Assay [10] is described as follows: G06 Cancer Cell Toxicity qHTS against the NCATS CANVASS Library (AID 1347368). Summed up: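 Viability measured by CellTiterGlo ATP luminescence after 72 hr at 37C, 5% CO2. Canine G06 glioma cells plated at 500/well. Compounds tested as 11-point qHTS titrations.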
Assay [11] in a line: MCF7 Cancer Cell Toxicity qHTS against the NCATS CANVASS Library (AID 1347369). The procedure, abridged: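 MCF7 cells (500/well) were exposed 72 h at 37 °C to compounds in an 11-point series. Viability was read as ATP content by CellTiterGlo luminescence.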
The nature of assay [12]: qHTS for ATAD5 Antagonist screened against the NCATS CANVASS Library (AID 1347370). Summed up: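 Compounds (11-point) co-dosed with 10 µM 5-FUrd for 16 h at 37 °C onto HEK293T-ATAD5 luciferase reporter cells. Viability measured by CellTiter-Fluor fluorescence, then ATAD5 reporter signal by luminescence.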
The nature of assay [13]: qHTS for Hypoxia signaling pathway (HIF-1) agonists against the NCATS CANVASS Library (AID 1347375). Summed up:
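Beta-lactamase reporter under HRE control in ME-180 cells; compounds (11-point qHTS series) added after 5 hrs plating, then 17 hrs at 37C. FRET substrate read after 2 hr; same-well CellTiter-Glo luminescence gave viability and normalization.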

Assay [14] in a line: qHTS for inhibitors of Wild type Zika virus screened against the NCATS CANVASS Library (AID 1347396). Summed up: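 Luminescent CellTiter Glo read-out of virus-induced cytotoxicity, 72 h post-infection, in Vero 766 cells. Compounds were tested at 11 concentrations; uninfected, vehicle-treated wells defined 100% inhibition.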
Assay [15] is described as follows: qHTS for inhibitors of Rabies Virus screened against the NCATS CANVASS Library (AID 1347402; calls by dose curve).
Assay [16] deals with Cytochrome P450 2D6 (Homo sapiens) (UniProt P10635). Put plainly: qHTS Assay for Inhibitors and Substrates of Cytochrome P450 2D6 (AID 891). Summed up:
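Luminescent read-out of luciferin formed by 5 nM human CYP2D6 demethylating 30 uM Luciferin-ME EGE (Km level) over 60 min at room temperature after NADPH regeneration addition. Data normalized to full inhibition by 1.43 uM quinidine.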

Assay [17] is described as follows: qHTS for activators of Nrf2/ARE signaling pathway screened against the NCATS CANVASS Library (AID 1347391). The procedure, abridged:
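Eleven-point qHTS, 16 h treatment of HepG2 cells carrying an ARE-driven beta-lactamase reporter; CCF4 ratio read (405 nm excitation, 460 and 530 nm emission), with CellTiter-Glo ATP luminescence for viability.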

Molecules are shown by their SMILES. A number with no mark means an inactive call. Inconclusive results are not listed. The source made the active and inactive calls. Unless noted, calls come from the whole dose curve; as a rule, active = well fitted curve in the direction sought with a large enough effect; inconclusive = small, poorly fitted or top-dose-only effect, or another doubt; inactive = no such curve, though single readings can be large; an effect the other way counts as inactive or inconclusive.

Chain of Cytochrome P450 2D6 (Homo sapiens) (P10635 whole entry, looked up): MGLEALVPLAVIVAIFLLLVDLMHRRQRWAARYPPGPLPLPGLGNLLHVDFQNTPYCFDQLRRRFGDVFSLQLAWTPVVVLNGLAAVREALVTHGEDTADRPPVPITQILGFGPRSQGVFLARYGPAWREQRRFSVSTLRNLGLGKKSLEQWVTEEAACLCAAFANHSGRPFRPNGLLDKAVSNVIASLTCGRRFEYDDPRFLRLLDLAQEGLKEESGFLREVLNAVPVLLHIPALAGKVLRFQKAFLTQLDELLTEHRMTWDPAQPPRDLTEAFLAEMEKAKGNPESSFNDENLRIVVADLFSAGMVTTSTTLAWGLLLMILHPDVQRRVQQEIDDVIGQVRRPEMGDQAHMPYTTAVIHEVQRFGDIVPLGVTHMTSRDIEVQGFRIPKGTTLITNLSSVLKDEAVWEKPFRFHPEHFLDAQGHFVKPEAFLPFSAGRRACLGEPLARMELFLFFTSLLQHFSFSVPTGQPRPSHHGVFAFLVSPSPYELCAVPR
Chain of Cytochrome P450 3A4 (Homo sapiens) (P08684 whole entry, looked up): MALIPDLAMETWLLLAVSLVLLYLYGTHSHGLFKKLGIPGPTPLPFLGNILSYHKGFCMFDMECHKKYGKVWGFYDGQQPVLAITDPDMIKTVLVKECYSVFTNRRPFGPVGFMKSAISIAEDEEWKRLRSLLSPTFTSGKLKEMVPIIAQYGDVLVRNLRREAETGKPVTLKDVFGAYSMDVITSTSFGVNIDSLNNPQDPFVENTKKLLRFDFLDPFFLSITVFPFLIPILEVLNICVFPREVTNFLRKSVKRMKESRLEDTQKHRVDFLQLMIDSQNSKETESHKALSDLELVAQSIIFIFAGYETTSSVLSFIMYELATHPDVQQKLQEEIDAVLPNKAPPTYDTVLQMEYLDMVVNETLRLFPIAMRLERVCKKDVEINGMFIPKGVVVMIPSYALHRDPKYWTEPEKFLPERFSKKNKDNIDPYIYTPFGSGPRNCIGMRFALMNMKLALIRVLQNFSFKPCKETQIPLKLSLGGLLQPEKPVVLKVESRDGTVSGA
Chain of Alpha-galactosidase A (Homo sapiens) (P06280 whole entry, looked up): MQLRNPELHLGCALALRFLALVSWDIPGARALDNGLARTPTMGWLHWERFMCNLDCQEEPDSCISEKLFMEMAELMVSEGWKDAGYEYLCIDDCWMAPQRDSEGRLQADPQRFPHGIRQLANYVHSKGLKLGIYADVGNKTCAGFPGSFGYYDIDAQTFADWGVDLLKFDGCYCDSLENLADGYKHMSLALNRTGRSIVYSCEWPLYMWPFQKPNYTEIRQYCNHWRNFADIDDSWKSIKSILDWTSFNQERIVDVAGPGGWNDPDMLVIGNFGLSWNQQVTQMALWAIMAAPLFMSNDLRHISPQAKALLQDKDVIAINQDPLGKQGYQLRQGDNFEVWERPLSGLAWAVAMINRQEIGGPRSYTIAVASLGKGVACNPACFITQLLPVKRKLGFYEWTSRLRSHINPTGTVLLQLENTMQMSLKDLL
Chain of Guanine nucleotide-binding protein G(i) subunit alpha-1 (Homo sapiens) (P63096 whole entry, looked up): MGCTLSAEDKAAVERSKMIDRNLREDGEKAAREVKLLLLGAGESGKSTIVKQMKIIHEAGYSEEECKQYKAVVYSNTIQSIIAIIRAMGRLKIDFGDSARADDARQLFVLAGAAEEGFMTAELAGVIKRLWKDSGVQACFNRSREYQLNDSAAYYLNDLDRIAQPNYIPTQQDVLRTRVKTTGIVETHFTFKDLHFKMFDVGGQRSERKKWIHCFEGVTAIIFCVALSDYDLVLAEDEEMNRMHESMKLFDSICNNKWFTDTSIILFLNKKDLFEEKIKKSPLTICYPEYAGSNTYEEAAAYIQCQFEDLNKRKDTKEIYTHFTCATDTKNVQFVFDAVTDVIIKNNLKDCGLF
Chain of Pyruvate kinase (Leishmania mexicana) (Q27686 2-499 E452W): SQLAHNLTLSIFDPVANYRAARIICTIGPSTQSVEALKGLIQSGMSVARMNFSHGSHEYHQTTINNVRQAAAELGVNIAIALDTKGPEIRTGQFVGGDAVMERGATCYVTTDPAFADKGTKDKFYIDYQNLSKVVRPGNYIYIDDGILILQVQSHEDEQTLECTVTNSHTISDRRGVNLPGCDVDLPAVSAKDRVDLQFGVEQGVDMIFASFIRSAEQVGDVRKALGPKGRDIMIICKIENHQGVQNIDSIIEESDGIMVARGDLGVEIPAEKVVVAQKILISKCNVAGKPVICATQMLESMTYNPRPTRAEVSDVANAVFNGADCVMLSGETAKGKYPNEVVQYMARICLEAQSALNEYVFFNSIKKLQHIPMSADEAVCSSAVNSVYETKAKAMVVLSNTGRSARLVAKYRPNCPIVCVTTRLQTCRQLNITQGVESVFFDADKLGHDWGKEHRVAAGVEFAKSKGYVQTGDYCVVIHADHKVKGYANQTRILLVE

For the compound `C=CCN1CC[C@]23c4c5ccc(O)c4O[C@@H]2C(=O)CC[C@]3(O)[C@H]1C5`, in [1], the compound was called inactive.
Consider `C=C(C)[C@H]1CN[C@H](C(=O)O)[C@@H]1CC(=O)O`, for which the result in assay [2], in assay [4], in assay [5] and in [6] was inactive. Further, the Potency entry in assay [3] was “inactive”.
On to `COc1ccc(C23Oc4cc(OC)cc(OC)c4[C@](O)([C@H](c4ccccc4)C2C(=O)NCCCCNC(=O)c2ccccc2)[C@@H]3O)cc1` (some centres undefined), for which the Potency result in assay [7], in assay [8], in assay [9], in assay [10], in assay [11] and in [12] was “inactive” throughout. Moreover, the Potency result in assay [13] and in assay [14] was “inactive” in each case. Besides, the result in [15] was inactive.
Regarding `C[C@H](N)Cc1c[nH]c2ccc(OCc3cccs3)cc12`, the outcome in assay [1], in assay [2], in assay [4], in assay [5] and in [6] was inactive. Further, the Potency in assay [16] is 794 nM (active).
Regarding `CCN1C[C@]2(C)CC[C@@H](O)[C@]34C1[C@H](C[C@H]23)C12CCC(CC14)[C@](O)(CO)[C@H]2O` (some centres undefined), the Potency result in assay [7], in assay [8], in assay [9], in [10], in [11] and in [12] was “inactive” throughout. Moreover, the Potency result in assay [13] and in assay [17] was “inactive” in each case. Moreover, the compound was classed as inactive in [15].
Take `Fc1ccc(C(OCCN2CCN(C/C=C\c3ccccc3)CC2)c2ccc(F)cc2)cc1`: the Potency in assay [16] was 7940 nM (active).
Consider `CCCC(=O)OCC[N+](C)(C)C`, for which, in assay [1], the result was inactive.
Take `COC(=O)C1=C2Nc3ccccc3[C@@]23CCN2CC(C(C)=O)C1C[C@H]23` (some centres undefined): the Potency entry in assay [7], in [8], in [9], in assay [10], in [11] and in assay [12] was “inactive” each time. Also, the Potency result in assay [13], in assay [17] and in [14] was “inactive” throughout. Also, the result in [15] was inactive.
In the case of `CC(C)C[C@H]1C(=O)N2CCCC2[C@]2(O)O[C@](NC(=O)[C@@H]3C=C4c5cccc6[nH]cc(c56)CC4N(C)C3)(C(C)C)C(=O)N12` (some centres undefined), in [3], the Potency is 1000 nM (active).
Turning to `CO[C@@H](/C=C/CC/C=C/C(=O)O)[C@@H](O)[C@H](C)[C@@H](O)/C(C)=C/[C@H](C)C(=O)CCCC1CC(=O)NC(=O)C1`, the Potency entry in [7], in [8], in assay [9], in assay [10], in assay [11] and in [12] was “inactive” in each case. Besides, the Potency entry in [13], in assay [17] and in assay [14] was “inactive” throughout. In assay [15], the result was inactive.
For the compound `O=C(CCCN1CCC2(CC1)C(=O)N(Cc1cccc(F)c1)CN2c1ccccc1)c1ccc(F)cc1`, the Potency in assay [16] was 3160 nM (active).
As to `C[C@]12CC(O)C3[C@@H](CCC4C[C@@H](O)CC[C@@]43CO)[C@@]1(O)CCC2C1=CC(=O)OC1` (some centres undefined), the Potency result in [7], in assay [8], in [9], in assay [11], in assay [12] and in assay [13] was “inactive” in each case. Further, the Potency entry in assay [14] is “inactive”. Moreover, the result in assay [15] was inactive.
Regarding `CCC(=O)CCCCC[C@@H]1NC(=O)[C@H]2CCCCN2C(=O)[C@H]([C@@H](C)CC)NC(=O)[C@H](Cc2cn(OC)c3ccccc23)NC1=O`, the Potency is 2660 nM (active) in assay [7], 1050 nM (active) in assay [8], 935 nM (active) in assay [9] and 743 nM (active) in [10]. The Potency entry in [11], in assay [12], in assay [13] and in assay [17] was “inactive” each time.
For the compound `CNCCc1ccccc1`, the Potency entry in assay [7], in assay [8], in assay [9], in [11], in assay [12] and in assay [13] was “inactive” each time. Also, the Potency result in [17] and in assay [14] was “inactive” throughout. The call in assay [15] was inactive.
As to `CO[C@@H](/C=C/CC/C=C/C(=O)O)[C@@H](O)[C@H](C)/C=C(\C)[C@@H](O)[C@H](C)C(=O)CCCC1CC(=O)NC(=O)C1`, the Potency result in assay [7], in [8], in assay [9], in assay [10], in [11] and in assay [12] was “inactive” each time. Besides, the Potency result in [13], in assay [17] and in assay [14] was “inactive” in each case. Also, in [15], the result was inactive.
